Several values for one entry are separate records, joined by “and”; a condition that tells them apart may be missing. Identical values can stand only once. About 79,000 compounds went through this panel and 15% of them were active in at least one assay; those are over-represented in the sample as a whole. Some compounds were tested as several samples or in several runs, with calls that do not always agree. Activity calls are given as the source filed them. Rule as the data show it: active = growth inhibition above about 70%; inactive = the rest.
How the values were obtained:
[1] = NCI Yeast Anticancer Drug Screen. Data for the rad50 strain (AID 155);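 also: 0% = growth of vehicle-only cultures of the same strain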; details: S. cerevisiae rad50 strain growth inhibition, stronger effect = higher value
Outline: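 Relative growth inhibition (compound vs vehicle) was measured in yeast with a defined repair-gene alteration.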

[2] = NCI Yeast Anticancer Drug Screen. Data for the mec2-1 strain (AID 157); details: S. cerevisiae mec2-1 strain, stronger effect = higher value
Outline: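 Strain: mec2-1 (DNA repair/cell cycle alteration). Compound exposure, then growth measured; inhibition expressed relative to vehicle.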

[3] = NCI Yeast Anticancer Drug Screen. Data for the sgs1 mgt1 strain (AID 161);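 also: 0% = growth of cultures given vehicle only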; details: S. cerevisiae sgs1 mgt1 strain, stronger effect = higher value
Outline: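 Test agents were incubated with a DNA-repair-mutant yeast strain. Growth was then read and compared against vehicle-treated controls.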

[4] = NCI Yeast Anticancer Drug Screen. Data for the cln2 rad14 strain (AID 165);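 also: 0% = growth equal to vehicle treated cultures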; details: S. cerevisiae cln2 rad14 strain, stronger effect = higher value
Outline: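 Compounds are applied to the cln2 rad14 yeast strain, and growth is then compared with that of vehicle-treated cultures to give inhibition.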

[5] = NCI Yeast Anticancer Drug Screen. Data for the bub3 strain (AID 167); details: S. cerevisiae bub3 mutant strain, stronger effect = higher value
Outline: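 Screening used yeast with an engineered genetic alteration affecting cell cycle control. Compound-exposed cultures were compared with vehicle cultures, and reduced growth was taken as inhibition.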

[6] = NCI Yeast Anticancer Drug Screen. Data for the mlh1 rad18 strain (AID 175); details: S. cerevisiae mlh1 rad18 strain growth inhibition, stronger effect = higher value
Outline: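 Read-out is yeast growth inhibition, calculated against vehicle-only controls. The compound was applied to a strain engineered with DNA damage repair alterations.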

[7] = at 5.0 µM (retest, dose inferred, filed as 0.5)
[8] = at 50.0 µM (retest, dose inferred, filed as 5.0)

Row | SMILES | growth inhibition [1, 7] | growth inhibition [1, 8] | growth inhibition ([1]; at 50.0 µM) | growth inhibition [2, 7] | growth inhibition [2, 8] | growth inhibition ([2]; at 50.0 µM) | growth inhibition [3, 7] | growth inhibition [3, 8] | growth inhibition ([3]; at 50.0 µM) | growth inhibition [4, 7] | growth inhibition [4, 8] | growth inhibition ([4]; at 50.0 µM) | growth inhibition [5, 7] | growth inhibition [5, 8] | growth inhibition ([5]; at 50.0 µM) | growth inhibition [6, 7] | growth inhibition [6, 8] | growth inhibition ([6]; at 50.0 µM)
1 | Fc1cccc(CSC(=S)Nc2ccc(F)c(F)c2)c1 | 12% (inactive) | 99% (active) | 99.6% (active) | 13% (inactive) | 99% (active) | 99.8% (active) | 10% (inactive) | 99% (active) | 99.7% (active) | -2% (inactive) | 91% (active) | 99.5% (active) | -2% (inactive) | 95% (active) | 99.7% (active) | 8% (inactive) | 99% (active) | 99.7% (active)
2 | N#CNC1=NCOCN1 | -3% (inactive) | 6% (inactive) | -1.6% (inactive) and 21.8% (inactive) | 2% (inactive) | 10% (inactive) | 22.4% (inactive) and 1.35% (inactive) | 2% (inactive) | -9% (inactive) | 13.8% (inactive) and 8.55% (inactive) | 4% (inactive) | 11% (inactive) | 13.3% (inactive) and 18.8% (inactive) | -12% (inactive) | -3% (inactive) | 10.1% (inactive) and -8.85% (inactive) | 12% (inactive) | 9% (inactive) | 64.4% (inactive) and 18.4% (inactive)
3 | O=[N+]([O-])c1cc([N+](=O)[O-])c2ccccc2c1NS(=O)(=O)/C=C/c1ccccc1 | 5% (inactive) | 54% (inactive) | 53% (inactive) | 8% (inactive) | 64% (inactive) | 70.7% (active) | 16% (inactive) | 47% (inactive) | 49% (inactive) | 10% (inactive) | 77% (active) | 50.4% (inactive) | 2% (inactive) | 42% (inactive) | 16.3% (inactive) | 7% (inactive) | 71% (active) | 44.5% (inactive)
4 | O=NC1C(Cl)C2CC1C1C(Br)C(Br)CC21 (configuration not stated) | 4% (inactive) and 3% (inactive) | 4% (inactive) and 46% (inactive) | 3.2% (inactive) and 55.5% (inactive) and 48.2% (inactive) | 23% (inactive) and 4% (inactive) | 2% (inactive) and 22% (inactive) | 1.4% (inactive) and 32.1% (inactive) and 34% (inactive) | -3% (inactive) and -2% (inactive) | 2% (inactive) and 29% (inactive) | 19.9% (inactive) and 66.5% (inactive) and 56.3% (inactive) | 1% (inactive) and 0% (inactive) | 1% (inactive) and 16% (inactive) | -26.6% (inactive) and 7.1% (inactive) and 6.65% (inactive) | 4% (inactive) and 0% (inactive) | -7% (inactive) and 7% (inactive) | -5.1% (inactive) and 11.2% (inactive) and 8.2% (inactive) | 6% (inactive) and 4% (inactive) | 31% (inactive) and 52% (inactive) | 30.6% (inactive) and 69.8% (inactive) and 59.1% (inactive)
5 | O=C1c2cc3c(cc2CC12Cc1ccccc1C2)CCC3 | 23% (inactive) | 21% (inactive) | 20% (inactive) | 15% (inactive) | 15% (inactive) | 2.25% (inactive) | 22% (inactive) | 54% (inactive) | 46.9% (inactive) | 10% (inactive) | 16% (inactive) | 16.8% (inactive) | 24% (inactive) | 51% (inactive) | 50% (inactive) | 19% (inactive) | 23% (inactive) | 17.4% (inactive)
6 | O=C(/C=C/c1ccccn1)c1ccccc1 | 4% (inactive) | 59% (inactive) | 9.35% (inactive) and 16.2% (inactive) | -13% (inactive) | 28% (inactive) | 40% (inactive) and 16.4% (inactive) | -1% (inactive) | 56% (inactive) | 44.7% (inactive) and 24.4% (inactive) | 5% (inactive) | 11% (inactive) | 7.2% (inactive) and 26.9% (inactive) | -5% (inactive) | 23% (inactive) | 47.2% (inactive) and 39.9% (inactive) | -1% (inactive) | 29% (inactive) | 80.7% (active) and 21.1% (inactive)
7 | O=c1[nH]c2cc([N+](=O)[O-])ccc2nc1/C=C(\O)c1ccc([N+](=O)[O-])cc1 | 21% (inactive) | 86% (active) | 54.2% (inactive) and -3.6% (inactive) | -4% (inactive) | 59% (inactive) | 16.1% (inactive) and -6.35% (inactive) | 13% (inactive) | 85% (active) | 82.1% (active) and -3.95% (inactive) | 4% (inactive) | 38% (inactive) | 34% (inactive) and -15.9% (inactive) | 11% (inactive) | 86% (active) | 4.75% (inactive) and 5.75% (inactive) | 6% (inactive) | 77% (active) | 68.4% (inactive) and -1.4% (inactive)
8 | O=C(O)/C(=C(/c1ccccc1)c1ccc(Cl)cc1)c1ccccc1 | 35% (inactive) | 98% (active) | 98.2% (active) and 89.3% (active) | 37% (inactive) | 100% (active) | 32.6% (inactive) and -26.5% (inactive) | 46% (inactive) | 100% (active) | 81.8% (active) and 89.8% (active) | 55% (inactive) | 99% (active) | 94.2% (active) and 91.3% (active) | 43% (inactive) | 99% (active) | 49.7% (inactive) and 90.3% (active) | 69% (inactive) | 98% (active) | 97.4% (active) and 89.5% (active)
9 | CN(C)CCC(=O)c1cccc([N+](=O)[O-])c1 | 10% (inactive) | 85% (active) | 39.3% (inactive) and 83.9% (active) | 13% (inactive) | 87% (active) | 4.1% (inactive) and 88.5% (active) | 12% (inactive) | 89% (active) | 11.4% (inactive) and 96% (active) | 7% (inactive) | 71% (active) | 31.4% (inactive) and 34.9% (inactive) | 2% (inactive) | 92% (active) | 14.5% (inactive) and 90.2% (active) | 11% (inactive) | 96% (active) | 33.4% (inactive) and 96.8% (active)
10 | CC12CCCCC1C/C(=N/NC(N)=O)CC2 (configuration not stated) | -135% (inactive) | -78% (inactive) | 8.9% (inactive) and 3.8% (inactive) | -52% (inactive) | -45% (inactive) | 13.1% (inactive) and 1.25% (inactive) | -64% (inactive) | -54% (inactive) | -5.85% (inactive) and -9.35% (inactive) | -58% (inactive) | -42% (inactive) | 41.9% (inactive) and -25.8% (inactive) | -62% (inactive) | -49% (inactive) | -4.1% (inactive) and -11.3% (inactive) | -123% (inactive) | -99% (inactive) | 14.5% (inactive) and 10.7% (inactive)
11 | C=C1CCC[C@@H]2[C@@](C)(Cc3cc(O)ccc3O)C(C)CC[C@]12C (some centres not stated) | 16% (inactive) | 97% (active) | 97.5% (active) | 11% (inactive) | 97% (active) | 98.2% (active) | 25% (inactive) | 98% (active) | 97.7% (active) | -4% (inactive) | 97% (active) | 97.3% (active) | 0% (inactive) | 97% (active) | 97.8% (active) | 11% (inactive) | 96% (active) | 97.7% (active)
12 | O=C(O)c1ccc2c(c1)Cc1cc([N+](=O)[O-])ccc1-2 | -3% (inactive) | 88% (active) | 70.1% (active) | -7% (inactive) | 72% (active) | 13.4% (inactive) | 7% (inactive) | 85% (active) | 64% (inactive) | -92% (inactive) | 83% (active) | 34.6% (inactive) | -10% (inactive) | 0% (inactive) | 14% (inactive) | 4% (inactive) | 82% (active) | 73% (active)
13 | CC(=O)Nc1cc(C)ccc1C | 1% (inactive) | -3% (inactive) | -36.6% (inactive) and -46.2% (inactive) | -2% (inactive) | 0% (inactive) | 15.4% (inactive) and -28.3% (inactive) | 0% (inactive) | -3% (inactive) | -1.25% (inactive) and -9.15% (inactive) | -3% (inactive) | 4% (inactive) | 51.8% (inactive) and 34.4% (inactive) | 0% (inactive) | -3% (inactive) | 42.2% (inactive) and -9.35% (inactive) | 3% (inactive) | -4% (inactive) | -36.9% (inactive) and -2% (inactive)
14 | C=C1C(=O)N2c3ccccc3C(C)(C)C2(S)C(=O)N1C (configuration not stated) | 9% (inactive) | 87% (active) | 88.8% (active) | 3% (inactive) | 86% (active) | 95.6% (active) | 3% (inactive) | 67% (inactive) | 96.5% (active) | -9% (inactive) | 40% (inactive) | 63.9% (inactive) | -5% (inactive) | 78% (active) | 93.6% (active) | 5% (inactive) | 83% (active) | 96.7% (active)

Reference: PubChem BioAssay (NCI)
